Source: ChEMBL document CHEMBL3988442, “University of Dundee, Small-Polar-MMV Screening Library” (2021)

The compounds below were run against T1, Aspartate--tRNA(Asp/Asn) ligase (Mycobacterium tuberculosis (strain ATCC 25618 / H37Rv)) (UniProt P9WFW3) (assay: Assay for Asp RNA synthetase-1 from Mycobacterium tuberculosis). Conditions: 30 µM.
T1 sequence (whole entry): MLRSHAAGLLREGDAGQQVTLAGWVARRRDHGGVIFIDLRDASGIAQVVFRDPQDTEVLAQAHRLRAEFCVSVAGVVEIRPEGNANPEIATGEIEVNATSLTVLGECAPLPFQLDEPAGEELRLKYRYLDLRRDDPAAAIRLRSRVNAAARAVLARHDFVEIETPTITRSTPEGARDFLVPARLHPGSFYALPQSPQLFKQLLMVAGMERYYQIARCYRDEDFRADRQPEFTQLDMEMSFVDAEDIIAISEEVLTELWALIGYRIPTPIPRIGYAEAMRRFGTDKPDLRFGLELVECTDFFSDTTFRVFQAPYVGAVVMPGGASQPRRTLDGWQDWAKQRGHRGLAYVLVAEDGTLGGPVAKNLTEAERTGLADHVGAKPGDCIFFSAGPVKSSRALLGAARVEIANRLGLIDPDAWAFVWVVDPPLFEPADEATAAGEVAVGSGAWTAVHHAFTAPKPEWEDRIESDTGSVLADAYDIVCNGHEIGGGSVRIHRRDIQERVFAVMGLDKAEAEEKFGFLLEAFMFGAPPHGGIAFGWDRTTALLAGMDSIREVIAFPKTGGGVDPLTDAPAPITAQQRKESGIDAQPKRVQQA
Type: functional
Parameters: scale not given: direction of the effect not stated beside the values
In the case of CCN(CC)C(C(=O)NCc1ccc(N2CCCC2)nc1)C(C)C (stereo not given), the Percent Effect is reported as -8.76%.
CCn1c(Cn2cncn2)nnc1C1CCN(Cc2ccncc2)CC1 was tested, and the Percent Effect was 4.98%.
Work on O=C(c1ccccn1)N1CCc2nc(-c3cnccn3)nc(O)c2C1 yielded a Percent Effect of -1.53%.
Work on CCS(=O)(=O)N1CCC(c2nc3ccc(-c4ccccc4)cn3n2)CC1 yielded a Percent Effect of 0.251%.
CC(=O)NCCNC(=O)c1sc(-c2ccc(Cl)s2)nc1C was tested, and the Percent Effect was 7.28%.
O=C(c1ccc[nH]1)N1C[C@H]2CC[C@@H]1CN(C1Cc3ccccc3C1)C2 showed a Percent Effect of 2.83%.
In the case of CCn1ncc2c1C(COC)CN(Cc1ccsc1)C2 (stereo not given), the Percent Effect is reported as -1.74%.
With Cn1ccc(C(=O)N2CCN(c3cc(C#N)ccn3)CC2)cc1=O the Percent Effect was 3.75%.
In the case of O=C(NCCOc1ccc(F)c(F)c1)NCc1ccncc1, the Percent Effect is reported as -0.948%.
O=C(Nc1cccc(CNCc2cccs2)c1)C1CCCC1 was tested, and the Percent Effect was 1.74%.
Compound COc1c(CNCC(c2cccc(F)c2)N(C)C)c(C(C)C)nn1C (stereo not given) has a Percent Effect of -3.2%.
CO[C@@H]1CC[C@H]2[C@H]1OCCN2C(=O)c1ccc(C)o1 was tested, and the Percent Effect was 2.26%.
Work on Cc1nccc(CN2CC[C@H](Oc3cccc(F)c3)[C@@](C)(O)C2)n1 yielded a Percent Effect of -0.368%.
Work on Cn1nc(C(=O)N2CCCCC2c2nc3cc(F)ccc3[nH]2)ccc1=O (stereo not given) yielded a Percent Effect of -2.79%.
For O=C(NCC1CCOC1)Nc1ccc(OCC(F)(F)F)nc1 (stereo not given), the Percent Effect was -1.61%.
COC(=O)N1CCCC(C(=O)NCc2cc3cccc(OC)c3o2)C1 (stereo not given) was tested, and the Percent Effect was -0.457%.
For Cc1nn(C)c(C)c1-c1cncc(C2CCN(S(C)(=O)=O)CC2)n1, the Percent Effect was -2.63%.
With CC(=O)c1cc(CN2C[C@H]3CC[C@@H]2CN(S(=O)(=O)N(C)C)C3)cs1 the Percent Effect was -1.45%.
Compound Cn1ccnc1CN1C[C@@H](CN2CCC(CO)CC2)[C@@H](CO)C1 has a Percent Effect of -1.77%.
Cc1cc(C)n(CC2CN(Cc3cscn3)CCO2)n1 (stereo not given) was tested, and the Percent Effect was -1.81%.
Compound CN1CC(=O)N(c2cccc(F)c2)CC12CCN(S(C)(=O)=O)C2 (stereo not given) has a Percent Effect of -0.565%.
For Cc1nc(CN(C)C2CCCN(c3cccnn3)C2)no1 (stereo not given), the Percent Effect was -6.37%.
CC(C)Oc1cc(N2CCC(N3CCC(O)CC3)CC2)nc(N)n1 was tested, and the Percent Effect was -2.8%.
Work on O=C1CCSCC(C(=O)N2CCCC2)N1 (stereo not given) yielded a Percent Effect of -3.45%.
Work on CC(C)N(C)Cc1nnc2n1CCCN(C(=O)c1ccco1)C2 yielded a Percent Effect of 1.27%.
With CCC(CC)c1cc(CNC(=O)N2CCOC(C)C2)on1 (stereo not given) the Percent Effect was -0.437%.
For CC(C)OCc1ccc(CNC(=O)CC(F)(F)F)cc1, the Percent Effect was -1.66%.
Work on O=C(N1CCCCC1)N1CCN(CC(O)c2ccc(F)cc2)CC1 (stereo not given) yielded a Percent Effect of -2.17%.
CSCc1cccc(S(=O)(=O)NCCCn2ccnc2)c1 gave a Percent Effect of 11%.
For CCc1nnc(CN2CCCC(c3cc(C(F)(F)F)[nH]n3)C2)o1 (stereo not given), the Percent Effect was 1.01%.
For COCCN1C[C@@H](C)[C@@]2(COCCN(C(=O)Cc3ccccc3)C2)C1, the Percent Effect was 1.75%.
Work on Cc1cccc(OCCC(=O)N(C)CCC#N)c1C yielded a Percent Effect of 0.839%.
With O=C(NCCNC(=O)N1CCC(c2ccccc2)C1)C1CC1 (stereo not given) the Percent Effect was -0.747%.
CNC(=O)COc1ccccc1CNC1CCc2ncnn2C1 (stereo not given) was tested, and the Percent Effect was -0.833%.
Work on O=S(=O)(N(Cc1ccccn1)C1CC1)N1CCCC1c1ccco1 (stereo not given) yielded a Percent Effect of 2.62%.
Compound CCc1nc(CN2CCCN(C(=O)c3cnc[nH]3)CC2)cs1 has a Percent Effect of -2.77%.
Cc1nsc(N2CCCN(c3nc(C4CC4)ns3)CC2)n1 was tested, and the Percent Effect was 0.575%.
Work on CC(C(=O)Nc1ccc(N2CCCC2)nc1)n1cncn1 (stereo not given) yielded a Percent Effect of 0.459%.
Compound Cc1cc(C)c(CNC(=O)N(C)CC2CCCCO2)c(=O)[nH]1 (stereo not given) has a Percent Effect of 2.7%.
For Cc1oncc1C(=O)N1CCC2(CCN(Cc3ccccn3)C2=O)C1 (stereo not given), the Percent Effect was -2.39%.

Each compound was assayed against Shiga toxin 2 (Escherichia coli O157:H7) (UniProt P09385+P09386) (assay: E. coli 0.157:H7 Shiga Toxin SOP - stx2 screening assay). Conditions: 30 µM.
Type: functional
Parameters: scale not given: direction of the effect not stated beside the values
With CCN(CC)C(C(=O)NCc1ccc(N2CCCC2)nc1)C(C)C (stereo not given) the Percent Effect was 9.3%.
CCn1c(Cn2cncn2)nnc1C1CCN(Cc2ccncc2)CC1 gave a Percent Effect of 0.0626%.
For O=C(c1ccccn1)N1CCc2nc(-c3cnccn3)nc(O)c2C1, the Percent Effect was -15.6%.
Work on CCS(=O)(=O)N1CCC(c2nc3ccc(-c4ccccc4)cn3n2)CC1 yielded a Percent Effect of -35.2%.
With CC(=O)NCCNC(=O)c1sc(-c2ccc(Cl)s2)nc1C the Percent Effect was 8.5%.
Work on O=C(c1ccc[nH]1)N1C[C@H]2CC[C@@H]1CN(C1Cc3ccccc3C1)C2 yielded a Percent Effect of 10.5%.
CCn1ncc2c1C(COC)CN(Cc1ccsc1)C2 (stereo not given) was tested, and the Percent Effect was -2.67%.
With Cn1ccc(C(=O)N2CCN(c3cc(C#N)ccn3)CC2)cc1=O the Percent Effect was 1.09%.
With O=C(NCCOc1ccc(F)c(F)c1)NCc1ccncc1 the Percent Effect was -4.38%.
In the case of O=C(Nc1cccc(CNCc2cccs2)c1)C1CCCC1, the Percent Effect is reported as 13%.
For COc1c(CNCC(c2cccc(F)c2)N(C)C)c(C(C)C)nn1C (stereo not given), the Percent Effect was -15.5%.
With CO[C@@H]1CC[C@H]2[C@H]1OCCN2C(=O)c1ccc(C)o1 the Percent Effect was -16.7%.
With Cc1nccc(CN2CC[C@H](Oc3cccc(F)c3)[C@@](C)(O)C2)n1 the Percent Effect was -25.4%.
Cn1nc(C(=O)N2CCCCC2c2nc3cc(F)ccc3[nH]2)ccc1=O (stereo not given) showed a Percent Effect of -1.06%.
O=C(NCC1CCOC1)Nc1ccc(OCC(F)(F)F)nc1 (stereo not given) showed a Percent Effect of -28.7%.
With COC(=O)N1CCCC(C(=O)NCc2cc3cccc(OC)c3o2)C1 (stereo not given) the Percent Effect was 14.7%.
Compound Cc1nn(C)c(C)c1-c1cncc(C2CCN(S(C)(=O)=O)CC2)n1 has a Percent Effect of -8.32%.
In the case of CC(=O)c1cc(CN2C[C@H]3CC[C@@H]2CN(S(=O)(=O)N(C)C)C3)cs1, the Percent Effect is reported as -57.1%.
With Cn1ccnc1CN1C[C@@H](CN2CCC(CO)CC2)[C@@H](CO)C1 the Percent Effect was 12.7%.
Cc1cc(C)n(CC2CN(Cc3cscn3)CCO2)n1 (stereo not given) was tested, and the Percent Effect was -3.38%.
Work on CN1CC(=O)N(c2cccc(F)c2)CC12CCN(S(C)(=O)=O)C2 (stereo not given) yielded a Percent Effect of 8.46%.
Cc1nc(CN(C)C2CCCN(c3cccnn3)C2)no1 (stereo not given) gave a Percent Effect of -10.7%.
For CC(C)Oc1cc(N2CCC(N3CCC(O)CC3)CC2)nc(N)n1, the Percent Effect was 2.73%.
For O=C1CCSCC(C(=O)N2CCCC2)N1 (stereo not given), the Percent Effect was -6.39%.
CC(C)N(C)Cc1nnc2n1CCCN(C(=O)c1ccco1)C2 showed a Percent Effect of -12.8%.
For CCC(CC)c1cc(CNC(=O)N2CCOC(C)C2)on1 (stereo not given), the Percent Effect was -11.9%.
CC(C)OCc1ccc(CNC(=O)CC(F)(F)F)cc1 was tested, and the Percent Effect was 12.4%.
O=C(N1CCCCC1)N1CCN(CC(O)c2ccc(F)cc2)CC1 (stereo not given) was tested, and the Percent Effect was 31.9%.
In the case of CSCc1cccc(S(=O)(=O)NCCCn2ccnc2)c1, the Percent Effect is reported as -15.1%.
Compound CCc1nnc(CN2CCCC(c3cc(C(F)(F)F)[nH]n3)C2)o1 (stereo not given) has a Percent Effect of -4.16%.
For COCCN1C[C@@H](C)[C@@]2(COCCN(C(=O)Cc3ccccc3)C2)C1, the Percent Effect was -6.45%.
Cc1cccc(OCCC(=O)N(C)CCC#N)c1C was tested, and the Percent Effect was 8.57%.
Work on O=C(NCCNC(=O)N1CCC(c2ccccc2)C1)C1CC1 (stereo not given) yielded a Percent Effect of -19.2%.
With CNC(=O)COc1ccccc1CNC1CCc2ncnn2C1 (stereo not given) the Percent Effect was -29.9%.
Compound O=S(=O)(N(Cc1ccccn1)C1CC1)N1CCCC1c1ccco1 (stereo not given) has a Percent Effect of -10.3%.
CCc1nc(CN2CCCN(C(=O)c3cnc[nH]3)CC2)cs1 gave a Percent Effect of -5.89%.
With Cc1nsc(N2CCCN(c3nc(C4CC4)ns3)CC2)n1 the Percent Effect was -18.6%.
With CC(C(=O)Nc1ccc(N2CCCC2)nc1)n1cncn1 (stereo not given) the Percent Effect was 11.3%.
Cc1cc(C)c(CNC(=O)N(C)CC2CCCCO2)c(=O)[nH]1 (stereo not given) was tested, and the Percent Effect was 28.8%.
Cc1oncc1C(=O)N1CCC2(CCN(Cc3ccccn3)C2=O)C1 (stereo not given) was tested, and the Percent Effect was -12.9%.
